In all, about 33,000 sequences were measured (“E-score (-0.5 to 0.5)”: median about -0.015, highest 2% from about 0.3 on). The sample as a whole holds a higher share of the highest values than the screen did.

Experimental findings from the supplement of paper PMC3334620 are described below.

This experiment addresses T1, Abf1 (UniProt P14164).
T1 sequence: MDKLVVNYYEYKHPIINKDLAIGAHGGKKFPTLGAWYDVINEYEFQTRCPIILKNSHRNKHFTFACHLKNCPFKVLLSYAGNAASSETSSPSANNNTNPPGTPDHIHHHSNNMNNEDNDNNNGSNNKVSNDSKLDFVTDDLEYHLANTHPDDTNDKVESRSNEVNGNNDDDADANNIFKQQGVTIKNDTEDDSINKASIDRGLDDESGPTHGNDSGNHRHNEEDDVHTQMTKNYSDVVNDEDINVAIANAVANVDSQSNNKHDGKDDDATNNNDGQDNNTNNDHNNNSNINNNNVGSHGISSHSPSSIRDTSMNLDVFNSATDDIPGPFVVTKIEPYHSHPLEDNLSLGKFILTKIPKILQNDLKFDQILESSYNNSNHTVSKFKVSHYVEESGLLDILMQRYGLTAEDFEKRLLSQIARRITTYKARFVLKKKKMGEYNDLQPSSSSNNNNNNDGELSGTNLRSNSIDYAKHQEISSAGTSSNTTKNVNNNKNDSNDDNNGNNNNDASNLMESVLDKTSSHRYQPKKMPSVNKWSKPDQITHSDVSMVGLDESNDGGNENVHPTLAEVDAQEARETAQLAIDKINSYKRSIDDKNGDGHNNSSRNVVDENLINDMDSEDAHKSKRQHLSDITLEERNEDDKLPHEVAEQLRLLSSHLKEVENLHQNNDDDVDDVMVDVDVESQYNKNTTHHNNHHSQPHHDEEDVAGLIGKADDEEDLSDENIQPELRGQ
Put plainly: PBM E-score (8-mer binding enrichment) (E-score (-0.5 to 0.5)); higher = stronger / more preferred TF binding. The conditions noted are these: protein concentration: 200 nM; construct: GST-full length. A digest of the protocol:
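E-scores (a modified Wilcoxon-Mann-Whitney statistic) were assigned by the Universal PBM Analysis Suite to every ungapped eight-base word pooled with its reverse complement. The input came from universal all-10-mer Agilent arrays made double-stranded by primer extension and probed with GST-tagged yeast transcription factors at about 100-200 nM. Fluorescent anti-GST detected bound protein, and masliner normalised the scans.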
TCGACGCA: the “PBM E-score” value stood at 0.113.
Take CACTCGGC: the “PBM E-score” value worked out at -0.0263.
In the case of CTACGAAA, the “PBM E-score” value stood at 0.122.
Then CGTCTCTC, with 0.162; and CGCCACCA, with -0.138.
For GTCCGGTA, the “PBM E-score” value is 0.00344.
The result for AAGAATCT reads -0.115; that for GTCATTTA, 0.313.
The result for CCAGGATA reads 0.126.
Then GCGTAGAA, with 0.0196.
Regarding ATCATCAT, the “PBM E-score” value stood at 0.376.
Then AAGACGAG, with -0.0454; and CACGACGA, with 0.263.
With ATACGAAC, the “PBM E-score” value was determined as 0.294.
The result for CGACGACC reads 0.243; that for CGCCGTCC, 0.308.
Consider CGGAGAAC, for which the “PBM E-score” value is -0.184.
TCGTGTAA: the “PBM E-score” value is 0.343.
As to CAAATCCC, the “PBM E-score” value was -0.184.
The result for ACGATGGG reads -0.08; that for ATCATAAG, 0.105; that for CGTGTCAG, 0.27.
Take CTATGATA: the “PBM E-score” value was 0.143.
In the case of CAACCAGG, the “PBM E-score” value came out at -0.288.
Then AGAGTGAG, with 0.0964; and GAATGAGC, with 0.051; and ATGTACGG, with 0.241.
As to TAGTACGA, the “PBM E-score” value was found to be 0.287.
The result for GTGACGAA reads 0.315.
Take TCGTGTCA: the “PBM E-score” value was 0.326.
Then ATTCCGAA, with 0.0789; and AACGTGAT, with 0.327.
For AAACGGTG, the “PBM E-score” value was 0.129.
The result for AGTATAAG reads 0.0186; that for CATGGAGG, -0.286; that for TTAGCCAA, -0.00286.
Then ACACAAAC, with 0.0247; and CGTCCTAC, with -0.0375.
Regarding CGAAGGGA, the “PBM E-score” value was -0.118.
As for CCTTATCA, the “PBM E-score” value is 0.236.
The result for AATCCAGG reads 0.0662; that for CTCCTGAC, 0.0261; that for ATGTCACA, 0.282.
Then AAGTGAGT, with 0.0964; and ACTCATCC, with 0.227; and ACGACTAC, with 0.329.
In the case of ATTATGTA, the “PBM E-score” value was 0.239.
The result for TCCGAAGA reads -0.0522.
Turning to CGTATCAG, the “PBM E-score” value was 0.0845.
Regarding CTCACCGC, the “PBM E-score” value was 0.0255.
Then GGATAAAA, with 0.158; and AGTGATAT, with 0.442; and GATCCTGC, with 0.0793.
The result for TCTGATCA reads 0.155.
Then GGGGATCA, with -0.0388.
Consider AACACTAG, for which the “PBM E-score” value was 0.151.
AAGATAAA: the “PBM E-score” value is 0.132.
For AGTGTCAC, the “PBM E-score” value was 0.174.
For ATGACAGA, the “PBM E-score” value is 0.128.
In the case of CGCCGTAC, the “PBM E-score” value was 0.315.
Then GCGATACA, with 0.139.
Take AAGATCGC: the “PBM E-score” value worked out at 0.169.
Then GAACACAA, with -0.0576; and ATCATTAC, with 0.262; and TCAGGACA, with 0.156.
Then ATAAATAT, with 0.316.
On to TAGTATAA, for which the “PBM E-score” value is 0.269.
Consider ATCACGAC, for which the “PBM E-score” value stood at 0.363.
With CACATCAC, the “PBM E-score” value was determined as 0.244.
For the sequence CGTCGTGC, the “PBM E-score” value turned out to be 0.315.
The result for CGACGACG reads 0.177; that for CGCCTGAG, -0.0541; that for GACAGGAA, 0.0498.
ATAACCCA: the “PBM E-score” value was -0.0314.
Regarding AAACTTCT, the “PBM E-score” value was 0.211.
Then AGTGATAC, with 0.385.
Consider GTACGTAC, for which the “PBM E-score” value is -0.0114.
The result for CATGACAC reads 0.218.
The result for AATACGAT reads 0.276.
Then ATCCACAA, with -0.138; and CTCACCAG, with -0.101; and AGATCGCA, with 0.0409.
As to ACGTAAAA, the “PBM E-score” value came out at 0.317.
The result for TTTGCAAA reads 0.0778.
As for TAGCGATA, the “PBM E-score” value is 0.347.
Then CCAGGGTC, with -0.217.
